For 40 sequences, sensor-assay potency score (higher = more potent) results are on record in the OligoGym collection.
Note: reference of the scale not given here.

One assay concerns the target HPD. Put plainly: pooled miR-30 sensor sort-seq; sequence = guide strand. The conditions noted are these: shRNA.
Regarding TGCTGCAGTAGAATGACGCGGC, the sensor-assay potency score (higher = more potent) was -0.159.

Turning to TGTGATGATGTCTTCGGTCTTG, the sensor-assay potency score (higher = more potent) was found to be 0.215.

The sequence AAACTTGTCTTGCTCTACCCAG gave a sensor-assay potency score (higher = more potent) of -0.591.

AACTTGTCTTGCTCTACCCAGG showed a sensor-assay potency score (higher = more potent) of -0.858.

Regarding TATTCCGTGTGCACCTGCGTGT, the sensor-assay potency score (higher = more potent) is -0.504. Same read-out and setting: under TTATAGTCCACATATTCCTGGA stands 0.144; under TACATGGCTGACCACCTCCCGG, -1.66.

A further assay deals with HS3ST2. Described as above. The conditions noted are these: shRNA.
TTGATTTGCCCAAGCATCGAGG had a sensor-assay potency score (higher = more potent) of -0.341.

On to ATAATATCTATCATCATTGGAA, for which the sensor-assay potency score (higher = more potent) was -0.218. Still for that read-out and setting: as for ATCGCTTATAATATCTATCATC, the figure is -1.47. Same read-out and setting: as for TTGAGTGACAAAGTAGCTGGGC, the figure is 0.674; as for TTGCTTGAACAGACTGATGAAA, -0.965; as for TTATTTCACATGGACAAGCATG, -1.23. The same measure, in the same setting: as for TTCTTGGAGAGTGTCTGCGTGT, the figure is -0.361.

In turn, TCTTGAGTGACAAAGTAGCTGG came in with a sensor-assay potency score (higher = more potent) of -0.586. Same read-out and setting: under TAACAGCAGAATTATGTGCTTT stands -0.0537; under TAACACAGGTAAGTGCAGGAGA, -0.326; under TTGTCCGTGATGAATCTCTTAA, -1.07.

The target of a further assay is HS3ST4. The description is as above. The conditions noted are these: shRNA.
The sequence TTTGAGGCCTAGAAAATCCTGT had a sensor-assay potency score (higher = more potent) of 0.0519. For the sequence TTCTGTACCACTCCAACCCCTT, the sensor-assay potency score (higher = more potent) was -0.516.

Sequence TGAGCCGTGATCATCTCGCTGG yielded a sensor-assay potency score (higher = more potent) of -0.131. On the same count and under the same terms, as for TTTCTTTGACAGTGTCTGCGTG, the figure is -0.405; as for TAAAACATCAAGTTGAAGGGTT, 0.47; as for TTCTTTGACAGTGTCTGCGTGT, 0.364. On the same count and under the same terms, under TTTTACTAGAACAATTCCTGGT stands 0.147; under TTTACTAGAACAATTCCTGGTT, 0.821. Still for that read-out and setting: under TTGTCACAAAGTAACTTGGAGT stands -0.395; under TTTGTCACAAAGTAACTTGGAG, -0.0205; under TTTGTTGAAATAGAAATGCTTC, -0.152.

TTGACAACTATTTATCCTCTGT came in with a sensor-assay potency score (higher = more potent) of 0.841.

For another assay, the target named is HS6ST1. The description is as above. The conditions noted are these: shRNA.
For TACTTCTTCTCGTAGTGGGGGT, the sensor-assay potency score (higher = more potent) is -0.105. Same read-out and setting: under TTGAGCTCCTCGATGCGCCGGA stands 0.162; under TAGCAGGTGCACTTCTTCTGGC, -0.598; under TAGTAGAACTTCCTGGGCGTGC, -0.463. The same measure, in the same setting: as for TTTTTTTGTATGAATAACCAAA, the figure is -1.12.

In turn, TGATGTAGTAGAACTTCCTGGG returned a sensor-assay potency score (higher = more potent) of 0.812. The same measure, in the same setting: under ATGAGCATGAAGCACACCGAGC stands -1.78. Still for that read-out and setting: as for TAGTGTGATGCATCCACCCAGG, the figure is -0.887; as for TTGGTGAGGGACACACTCCCGG, -0.875. Regarding TTGAGGTTGAACGTCCGCTCGA, the sensor-assay potency score (higher = more potent) was -0.171.
